# Where a chain is given by its changes, count along the chain named. Shown is part of a subset that was picked to be rich in the strongest signals.
# B1: R410P1E11 (Tachypleus tridentatus), TAL2_TACTR (protein)
# chain: MEKGTPPTHDSDNWMGRAKEIGNGGWDQFQFLFFDPNGYLYAVSNDKLYKASPPQSDTDNWIARATEIGSGGWSGFKFLFFHPNGYLYAVRGQRFYKALPPVSNQD
# B2: SLR2P2A3 (Tachypleus tridentatus), TAL2_TACTR (protein)
# chain: B1 chain with E20K, D27N, N45K, F76S, R91H, F95L
# B3: SIGNR8 (Mus musculus) (protein)
# chain: MAGEPEFHQSKNHEEEVTSGEQGFAEHDPEGLICSSKSLQGHLTQVPWLLLLLISLGLFLLMLATLVQVSRIRAYSQGQTQDQQGSSSLDKVAVPREQTHSGLEQIQQIQQQLTQFNASLAGLCRPCPWDWELFQGSCYLFSRTLGSWETSASSCEDLGAHLVIVNSVSEQRFMKYWNVRKNQRSWIGLSDHIHEGSWQWVDGSALKFSFWKEGEPNNDGDEDCVELFMDDWNDNKCTEQNFWVCEQPSAPCPHH
# Legend:
# Experiment in all cases: glycan array binding signal (z-score within array); higher = stronger binding
# Details in all cases: glycan notation: IUPAC condensed, linker removed
# [1] = target: Fuc(a1-2)Gal6S(b1-4)GlcNAc
# Summary of the method: (§1)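 Glycan array binding is given as a within-array Z-score, which can be read as non-binding when negative. The arrays, 3228 of them, came from the Consortium for Functional Glycomics database and were retained only where the protein sequence was available. Z-scores were averaged across arrays of the same protein sequence at different concentrations or buffers and across linkers.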
# [2] = target: Fuc(a1-2)[Gal(a1-3)]Gal(b1-4)Glc
# Summary of the method: as §1
# [3] = target: Fuc(a1-2)[GalNAc(a1-3)]Gal(b1-4)GlcNAc
# Summary of the method: as §1
# [4] = target: Fuc(a1-2)[GalNAc(a1-3)]Gal(b1-4)[Fuc(a1-3)]GlcNAc
# Summary of the method: as §1
# [5] = target: Fuc(a1-2)[GalNAc(a1-4)]Gal(b1-4)GlcNAc
# Summary of the method: as §1
# Fuc(a1-4)GlcNAc = target: Fuc(a1-4)GlcNAc
# Summary of the method: as §1
# Gal(a1-4)Gal(b1-4)Glc = target: Gal(a1-4)Gal(b1-4)Glc
# Summary of the method: as §1
# Gal(b1-3)Gal(b1-4)GlcNAc = target: Gal(b1-3)Gal(b1-4)GlcNAc
# Summary of the method: as §1
# [6] = target: Gal(b1-3)GalNAc(b1-4)[Neu5Ac(a2-3)]Gal(b1-4)Glc
# Summary of the method: as §1
# [7] = target: Gal(b1-3)[Neu5Ac(a2-6)]GalNAc
# Summary of the method: as §1
# [8] = target: Gal(b1-4)GlcNAc(a1-6)Gal(b1-4)GlcNAc
# Summary of the method: as §1
# [9] = target: Gal(b1-4)GlcNAc(b1-3)Gal(b1-4)[Fuc(a1-3)]GlcNAc(b1-3)Gal(b1-4)[Fuc(a1-3)]GlcNAc
# Summary of the method: as §1
# [10] = target: Gal(b1-4)GlcNAc(b1-3)[Gal(b1-4)GlcNAc(b1-6)]Gal(b1-4)GlcNAc
# Summary of the method: as §1
# Gal3S6S(b1-4)GlcNAc6S = target: Gal3S6S(b1-4)GlcNAc6S
# Summary of the method: as §1
# GalNAc(a1-3)Gal = target: GalNAc(a1-3)Gal
# Summary of the method: as §1
# [11] = target: GlcNAc(a1-3)Gal(b1-4)GlcNAc
# Summary of the method: as §1
# [12] = target: GlcNAc(a1-6)Gal(b1-4)GlcNAc
# Summary of the method: as §1
# [13] = target: Man(a1-2)Man(a1-3)[Man(a1-2)Man(a1-6)]Man(a1-6)[Man(a1-2)Man(a1-2)Man(a1-3)]Man
# Summary of the method: as §1
# Man(a1-3)[Man(a1-6)]Man = target: Man(a1-3)[Man(a1-6)]Man
# Summary of the method: as §1
# [14] = target: Man(a1-3)[Man(a1-6)]Man(a1-6)[Man(a1-3)]Man(b1-4)GlcNAc(b1-4)GlcNAc
# Summary of the method: as §1
# [15] = target: Neu5Ac(a2-3)Gal(b1-3)GalNAc6S
# Summary of the method: as §1
# [16] = target: Neu5Ac(a2-3)Gal(b1-3)GlcNAc(b1-3)Gal(b1-3)GlcNAc
# Summary of the method: as §1
# [17] = target: Neu5Ac(a2-3)GalNAc(b1-4)GlcNAc
# Summary of the method: as §1
# Neu5Ac(a2-8)Neu5Ac = target: Neu5Ac(a2-8)Neu5Ac
# Summary of the method: as §1
# Fuc(a1-2)[Gal(a1-3)]Gal = target: Fuc(a1-2)[Gal(a1-3)]Gal
# Summary of the method: as §1
# [18] = target: Fuc(a1-2)[Gal(a1-4)]Gal(b1-4)GlcNAc
# Summary of the method: as §1
# Gal(a1-3)Gal = target: Gal(a1-3)Gal
# Summary of the method: as §1
# [19] = target: Gal(b1-3)GlcNAc(b1-3)Gal(b1-3)GlcNAc
# Summary of the method: as §1
# Gal3S(b1-4)GlcNAc6S = target: Gal3S(b1-4)GlcNAc6S
# Summary of the method: as §1
# GlcA(b1-3)GlcNAc = target: GlcA(b1-3)GlcNAc
# Summary of the method: as §1
# GlcNAc(b1-3)Gal(b1-4)Glc = target: GlcNAc(b1-3)Gal(b1-4)Glc
# Summary of the method: as §1
# Neu5Ac(a2-6)GalNAc = target: Neu5Ac(a2-6)GalNAc
# Summary of the method: as §1
# [20] = target: Neu5Ac(a2-8)Neu5Ac(a2-3)[GalNAc(b1-4)]Gal(b1-4)Glc
# Summary of the method: as §1
# Neu5Gc(a2-3)Gal(b1-4)Glc = target: Neu5Gc(a2-3)Gal(b1-4)Glc
# Summary of the method: as §1
# [21] = target: Neu5Gc(a2-3)Gal(b1-4)GlcNAc
# Summary of the method: as §1
# Neu5Gc(a2-6)GalNAc = target: Neu5Gc(a2-6)GalNAc
# Summary of the method: as §1
# [22] = target: Fuc(a1-3)[Gal(b1-4)]GlcNAc(b1-4)Gal(b1-4)[Fuc(a1-3)]GlcNAc
# Summary of the method: as §1
# [23] = target: Fuc(a1-3)[GalNAc(b1-4)]GlcNAc
# Summary of the method: as §1
# Gal(a1-3)Gal(b1-4)GlcNAc = target: Gal(a1-3)Gal(b1-4)GlcNAc
# Summary of the method: as §1
# [24] = target: Gal(a1-3)[Gal(a1-4)]Gal(b1-4)GlcNAc
# Summary of the method: as §1
# Gal(b1-3)Gal = target: Gal(b1-3)Gal
# Summary of the method: as §1
# [25] = target: Gal(b1-3)GlcNAc(b1-3)Gal(b1-4)Glc
# Summary of the method: as §1
# [26] = target: Gal(b1-3)[Neu5Ac(b2-6)]GalNAc
# Summary of the method: as §1
# [27] = target: Gal(b1-4)GlcNAc(b1-3)Gal(b1-4)GlcNAc(b1-3)Gal(b1-4)GlcNAc
# Summary of the method: as §1
# [28] = target: Gal(b1-4)GlcNAc(b1-6)[Gal(b1-3)]GalNAc
# Summary of the method: as §1
# [29] = target: GlcNAc(b1-3)Gal(b1-4)GlcNAc
# Summary of the method: as §1
# [30] = target: Neu5Ac(a2-3)Gal(b1-3)[Fuc(a1-4)]GlcNAc(b1-3)Gal(b1-4)[Fuc(a1-3)]GlcNAc
# Summary of the method: as §1
# [31] = target: Neu5Ac(a2-3)[GalNAc(b1-4)]Gal(b1-4)Glc
# Summary of the method: as §1
# [32] = target: Neu5Ac(a2-3)[GalNAc(b1-4)]Gal(b1-4)GlcNAc
# Summary of the method: as §1
# Neu5Ac(a2-6)Gal(b1-4)Glc = target: Neu5Ac(a2-6)Gal(b1-4)Glc
# Summary of the method: as §1
binder,measurement,setting,value
B1,glycan array binding signal (z-score),[1],-0.187
same,glycan array binding signal (z-score),[2],-0.282
same,glycan array binding signal (z-score),[3],2.74
same,glycan array binding signal (z-score),[4],1.41
same,glycan array binding signal (z-score),[5],5.65
same,glycan array binding signal (z-score),Fuc(a1-4)GlcNAc,-0.369
same,glycan array binding signal (z-score),Gal(a1-4)Gal(b1-4)Glc,-0.323
same,glycan array binding signal (z-score),Gal(b1-3)Gal(b1-4)GlcNAc,-0.622
same,glycan array binding signal (z-score),[6],-0.397
same,glycan array binding signal (z-score),[7],-0.538
same,glycan array binding signal (z-score),[8],-0.52
same,glycan array binding signal (z-score),[9],-0.411
same,glycan array binding signal (z-score),[10],-0.144
same,glycan array binding signal (z-score),Gal3S6S(b1-4)GlcNAc6S,0.451
same,glycan array binding signal (z-score),GalNAc(a1-3)Gal,7.43
same,glycan array binding signal (z-score),[11],3.25
same,glycan array binding signal (z-score),[12],10.1
same,glycan array binding signal (z-score),[13],-0.751
same,glycan array binding signal (z-score),Man(a1-3)[Man(a1-6)]Man,-0.45
same,glycan array binding signal (z-score),[14],-0.483
same,glycan array binding signal (z-score),[15],-0.515
same,glycan array binding signal (z-score),[16],0.008
same,glycan array binding signal (z-score),[17],0.139
same,glycan array binding signal (z-score),Neu5Ac(a2-8)Neu5Ac,-0.039
B2,glycan array binding signal (z-score),Fuc(a1-2)[Gal(a1-3)]Gal,-0.054
same,glycan array binding signal (z-score),[2],-0.191
same,glycan array binding signal (z-score),[18],-0.148
same,glycan array binding signal (z-score),[5],7.28
same,glycan array binding signal (z-score),Fuc(a1-4)GlcNAc,-0.416
same,glycan array binding signal (z-score),Gal(a1-3)Gal,-0.317
same,glycan array binding signal (z-score),[19],-0.344
same,glycan array binding signal (z-score),Gal3S(b1-4)GlcNAc6S,-0.09
same,glycan array binding signal (z-score),GalNAc(a1-3)Gal,6.13
same,glycan array binding signal (z-score),GlcA(b1-3)GlcNAc,0.168
same,glycan array binding signal (z-score),[11],5.44
same,glycan array binding signal (z-score),[12],6.84
same,glycan array binding signal (z-score),GlcNAc(b1-3)Gal(b1-4)Glc,5.09
same,glycan array binding signal (z-score),Neu5Ac(a2-6)GalNAc,-0.16
same,glycan array binding signal (z-score),[20],-0.279
same,glycan array binding signal (z-score),Neu5Gc(a2-3)Gal(b1-4)Glc,-0.253
same,glycan array binding signal (z-score),[21],-0.059
same,glycan array binding signal (z-score),Neu5Gc(a2-6)GalNAc,-0.125
B3,glycan array binding signal (z-score),Fuc(a1-2)[Gal(a1-3)]Gal,2.32
same,glycan array binding signal (z-score),[18],3.32
same,glycan array binding signal (z-score),[4],-0.386
same,glycan array binding signal (z-score),[22],-0.385
same,glycan array binding signal (z-score),[23],-0.369
same,glycan array binding signal (z-score),Gal(a1-3)Gal,2.62
same,glycan array binding signal (z-score),Gal(a1-3)Gal(b1-4)GlcNAc,3.18
same,glycan array binding signal (z-score),[24],4.59
same,glycan array binding signal (z-score),Gal(b1-3)Gal,4.35
same,glycan array binding signal (z-score),[6],-0.329
same,glycan array binding signal (z-score),[25],-0.386
same,glycan array binding signal (z-score),[26],-0.394
same,glycan array binding signal (z-score),[27],1.7
same,glycan array binding signal (z-score),[28],2.18
same,glycan array binding signal (z-score),GalNAc(a1-3)Gal,-0.329
same,glycan array binding signal (z-score),[29],-0.398
same,glycan array binding signal (z-score),Man(a1-3)[Man(a1-6)]Man,-0.373
same,glycan array binding signal (z-score),[30],-0.393
same,glycan array binding signal (z-score),[31],-0.4
same,glycan array binding signal (z-score),[32],-0.4
same,glycan array binding signal (z-score),Neu5Ac(a2-6)Gal(b1-4)Glc,-0.394

# Reference: the supplement of paper PMC8728848
